From PubChem
A selection: hits, their analogues and other compounds. The true share with any hit is near 21%.
CHX counter – counter-screen hit for Shiga toxin inhibitors, cycloheximide. hit rate 12% among 300,000. AID 2314. max response, %. cell reporter, cycloheximide protein synthesis inhibition counterscreen; in the data active = max response mostly above about 13%, no sharp cut-off; inactive = mostly below about 14%; also: read at 38.3 µM for the half of the compounds with a filed dose; 0% is about no effect
Pf growth 96h – inhibits malaria parasite growth, 96 h | P. falciparum luciferase reporter growth, 96 h | Potency, µM (series often up to 28.7 µM), inactives show top-dose activity change, negative = inhibition, most hits filed as inhibitors | hit rate 6.9% among 320,000; also: potency is read from the fitted curve at half-maximal effect; % is scaled to controls: 0 for no effect and ±100 for the full control effect
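Cell-based qHTS: luciferase-tagged P. falciparum in erythrocytes (2% hematocrit, 0.05% parasitemia final) incubated with compounds for 96 hours, 37 C, 5% CO2; luciferase detection reagent then added and luminescence measured.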
Pf growth 48h – inhibits P. falciparum growth in the first generation, 48 h; Potency, µM (doses to about 28.7 µM), for the others: top-dose activity change, negative = inhibition, usual class: inhibitors; P. falciparum luciferase growth in erythrocytes, 48 h; hit rate 5.9% among 310,000; AID 504832; also: potency is read from the fitted curve at half-maximal effect; % is scaled to controls: 0 for no effect and ±100 for the full control effect
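Erythrocytes infected with P. falciparum carrying an integrated firefly luciferase reporter (2% hematocrit, 0.1% parasitemia final) were exposed to compounds in RPMI 1640 with 0.5% Albumax at 37 C, 5% CO2. Growth inhibition was scored as reduced luminescence.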
Sm TGR block – blocks Schistosoma mansoni thioredoxin glutathione reductase. Q962Y6. purified TGR, DTNB reduction, TNB absorbance 405 nm. Potency, µM (series often up to 114 µM), inactives show at the top dose activity change, negative = inhibition, usual class: inhibitors. hit rate 3% among 360,000. AID 485364; also: potency is read from the fitted curve at half-maximal effect; % is scaled to controls: 0 for no effect and ±100 for the full control effect; nearly all actives have a fitted effect of over 60% in size
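Kinetic colorimetric format: TGR-catalysed, NADPH-driven DTNB reduction monitored via TNB absorbance. Enzyme dispensed at 20 nM; compound exposure 15 min at room temperature before reaction start.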
NS1 inh – blocks influenza NS1 protein function. hit rate 0.4% among 270,000. AID 2326. Potency, µM (titrated, usually from 46.1 µM), without a hit: at the highest dose activity, positive = more growth; calls by dose curve; also: potency is read from the fitted curve at half-maximal effect; actives are rising curves; nearly all actives have a fitted effect of over 50% in size
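Growth recovery, yeast-based: influenza A NS1 expressed in S. cerevisiae causes slow growth, and suppressors are detected by OD600. The parent strain without NS1 is used as positive control.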
Shiga inhibitor – blocks Shiga toxin action in Vero cells; AID 2315; hit rate 9.2% among 290,000; Vero cells, Shiga toxin protein synthesis inhibition reporter; inhibition, % at 38.7 µM; in the data active = inhibition mostly above about 28%, no sharp cut-off; inactive = mostly below about 43%; also: 0% is about no effect
Active calls of the source: *; [ ] = remark or other dose. Unless noted, calls follow the shape of the dose curve; as a rule, active = well fitted curve in the direction sought with a large enough effect; inconclusive = small, poorly fitted or top-dose-only effect, or another doubt; inactive = no such curve, though single readings can be large; an effect the other way counts as inactive or inconclusive.

What do the screens show for `Cc1cc(C)nc(N/N=C/c2sccc2C)n1`?
CHX counter: 26*; Pf growth 96h: inconclusive; Pf growth 48h: 22%; Sm TGR block: -14%; NS1 inh: -5%; Shiga inhibitor: 77*

What do the screens show for `COC(=O)c1ccc(-n2c(C)cc(C(=O)CCl)c2C)cc1`?
CHX counter: 19; Pf growth 96h: -16%; Pf growth 48h: inconclusive; Sm TGR block: 4.5µM*; Shiga inhibitor: -8

How did COC(=O)c1c(NC(=O)CN2CCN(c3ccccc3)CC2)c2c(C)cccc2n1C do in these assays?
CHX counter: 1; Pf growth 96h: 5.9µM*; Sm TGR block: 3%[11.4 µM]; NS1 inh: -53%; Shiga inhibitor: -13

Results for O=C(NCc1cccc(Cl)c1)c1ccc2c(c1)OCO2 ?
CHX counter: 21*; Pf growth 48h: 17%; Sm TGR block: 4%; NS1 inh: -8%; Shiga inhibitor: 41

What do the screens show for `O=C(NC(=S)Nc1nc2c(ccc3ccccc32)s1)c1cccs1`?
CHX counter: -3; Pf growth 96h: 28%; Pf growth 48h: 18%; Sm TGR block: -25%; NS1 inh: 2%; Shiga inhibitor: -1

What do the screens show for `COc1ccc(-c2cc(C(=O)N/N=C(\C)c3ccco3)c3ccccc3n2)c(OC)c1`?
CHX counter: -4; Pf growth 96h: 13µM*; Pf growth 48h: 9.3µM*; Sm TGR block: -10%; NS1 inh: 15%; Shiga inhibitor: -3

How did Cc1ccc(C)c(-n2c(C)cc(/C=N/NC(=O)c3c(C)nc4cc(C)ccn34)c2C)c1 do in these assays?
CHX counter: 4; Pf growth 96h: inconclusive; Pf growth 48h: inconclusive; Sm TGR block: -25%; NS1 inh: 28%; Shiga inhibitor: 8

What do the screens show for `CC(C)N(Cc1c(O)ccc2c(=O)c(-c3ccc(Cl)cc3)coc12)C(C)C`?
CHX counter: 18*; Pf growth 96h: -13%; Pf growth 48h: 0%; Sm TGR block: 40µM*; NS1 inh: -4%

How did CC1CCN(S(=O)(=O)c2ccc3[nH]cc(C(=O)NCc4ccc(F)cc4)c(=O)c3c2)CC1 do in these assays?
Sm TGR block: 6%

What do the screens show for `Cc1nn(-c2ccccc2)c2c1C(c1cccs1)C(C#N)=C(N)O2` (stereo unspecified)?
CHX counter: 9; Pf growth 96h: inconclusive; Sm TGR block: -26%; NS1 inh: 4%; Shiga inhibitor: -3

How did Cc1ccc(/C=C/C(=O)NCc2cccs2)o1 do in these assays?
CHX counter: 18*; Pf growth 96h: 74%[5.75 µM]; Pf growth 48h: 19%; Sm TGR block: 2.8µM*; Shiga inhibitor: 91*

How did COC(/C=C/Nc1ccc(C)c(C)c1)=C(C#N)C#N do in these assays?
CHX counter: -3; Pf growth 96h: 0%; Pf growth 48h: 14%; Sm TGR block: 14%; NS1 inh: -6%; Shiga inhibitor: 2

How did O=C(Nc1ccc(S(=O)(=O)N2CCCC2)cc1)c1cc(=O)c2ccccc2o1 do in these assays?
CHX counter: -1; Pf growth 96h: inconclusive; Pf growth 48h: 29%; Sm TGR block: -1%; NS1 inh: -4%; Shiga inhibitor: -7

How did c1coc(CNc2c3c(nc4ncnn24)CCC3)c1 do in these assays?
CHX counter: -5; Pf growth 96h: -19%; Sm TGR block: -1%[11.4 µM]; NS1 inh: 2%; Shiga inhibitor: -11

Results for O=C(Nc1ccc2ccccc2c1)c1cn(-c2ccccc2)nc1-c1cccs1 ?
CHX counter: 10; Pf growth 96h: 13µM*; Pf growth 48h: inconclusive; Sm TGR block: 8%; NS1 inh: 8%; Shiga inhibitor: 32

Results for Cc1c(C(=O)Nc2nc3ccccc3[nH]2)oc2ccccc12 ?
CHX counter: 47*; Pf growth 96h: -70%; Pf growth 48h: -31%; Sm TGR block: -1%; NS1 inh: -12%; Shiga inhibitor: 100*

What do the screens show for `Cc1cc(OCC(=O)Nc2ccncc2)cc(C)c1Cl`?
CHX counter: -1; Pf growth 96h: -18%; Pf growth 48h: -25%; Sm TGR block: 2%; NS1 inh: -74%; Shiga inhibitor: -16

What do the screens show for `Cc1sc2nc(C3CCCCC3)nc(SCC(=O)N3CC(=O)Nc4ccccc43)c2c1C`?
CHX counter: 6; Pf growth 96h: 4.7µM*; Pf growth 48h: inconclusive; Sm TGR block: -12%; NS1 inh: 27%; Shiga inhibitor: -11
